Compound activity as filed in PubChem.
The list is not random: actives were taken first. Their share in the collection is about 2.9%.
IDH1 R132H inh: inhibitors of human mutant IDH1 R132H; hit rate 0.093% among 390,000; IDH1-R132H enzyme, NADPH consumption, diaphorase/resazurin fluorescence; Potency, µM (series often up to 76.6 µM), for inactives: at the top dose activity change, negative = inhibition, most hits filed as inhibitors; also: potency is read from the fitted curve at half-maximal effect; % is scaled to controls: 0 for no effect and ±100 for the full control effect; nearly all actives have a fitted effect of over 65% in size
Target sequence (O75874 whole entry R132H, stated change not applied): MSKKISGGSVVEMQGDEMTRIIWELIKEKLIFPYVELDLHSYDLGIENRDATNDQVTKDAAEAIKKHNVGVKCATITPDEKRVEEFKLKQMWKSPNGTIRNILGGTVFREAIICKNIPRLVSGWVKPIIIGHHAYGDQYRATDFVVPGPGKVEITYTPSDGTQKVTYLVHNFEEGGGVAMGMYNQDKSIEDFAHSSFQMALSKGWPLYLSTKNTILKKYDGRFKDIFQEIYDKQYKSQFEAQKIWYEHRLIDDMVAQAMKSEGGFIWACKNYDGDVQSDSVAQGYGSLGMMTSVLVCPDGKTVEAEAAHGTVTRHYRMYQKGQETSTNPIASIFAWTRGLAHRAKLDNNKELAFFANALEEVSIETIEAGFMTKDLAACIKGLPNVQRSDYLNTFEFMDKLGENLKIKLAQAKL
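IDH1-R132H (0.5 ug/mL) preincubated 30 min with compound, then NADPH (0.016 mM) and alpha-KG (2 mM) added; 80 min at RT, pH 7.5. Remaining NADPH coupled via diaphorase/resazurin to fluorescence (540/590 nm); concentration-response curves normalized to no-enzyme control.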
D3 antag: D3 dopamine receptor (human) antagonism; P35462; D3R cells, DiscoveRx beta-arrestin luminescence, antagonist mode; hits give low values; max response, negative = inhibition, %; hit rate 2.5% among 360,000; AID 652054; in the data active = max response below about -50%; inconclusive = no clear call, values can overlap the other calls; also: % is scaled to controls: 0 for no effect and ±100 for the full control effect
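Cells expressing the human receptor were seeded at 1500 cells/well, incubated overnight at 37 degrees C in 5% CO2, then exposed to library compounds with dopamine controls for 90 minutes at 37 degrees C before luminescent detection.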
B2AR arrestin: recruits beta-arrestin to the human beta2-adrenergic receptor | Potency, µM (doses to about 46.1 µM), for inactives: at the top dose activation, hits mostly activators | hit rate 0.02% among 330,000 | beta-arrestin recruitment to beta2AR, cell-based reporter;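 also: potency is read from the fitted curve at half-maximal effect; 0% = DMSO controls and full agonism = EC100 isoproterenol or metaproterenol; nearly all actives have a fitted effect of over 65% in size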
D3 ag: D3 dopamine receptor (human) agonism | P35462 | D3R DiscoveRx beta-arrestin cells, luminescence, 90 min | max activation, % | hit rate 0.58% among 410,000 | AID 652048; in the data active = max activation above about 30%; also: 0% is about no effect
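Cells at 1500/well, incubated overnight, then treated with pinned compounds (dopamine as control) for 90 min at 37 degrees C. DiscoveRx reagent added for 30 - 60 minutes at room temperature; luminescence read.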
Integrin act MD: integrin-mediated muscular dystrophy alleviation activation. Potency, µM (highest dose often 38.3 µM), for the others: top-dose activation, actives largely listed as activators. AID 624291. hit rate 0.064% among 350,000. alpha7betagal myoblasts, beta-gal FDG fluorescence, 48 h;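 also: potency is read from the fitted curve at half-maximal effect; 100% = response of the positive control SU9516; nearly all actives have a fitted effect of over 60% in size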
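alpha7betagal+/- myoblasts (passage 13, 250/well) treated 48 h at 37C with compounds at 1:260 dilution of DMSO stock. Lysed, then beta-galactosidase activity read as FDG fluorescence (ex 480/em 540) after 30 min, with pre-read for autofluorescence.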
* hit, by the source's call; ? = inconclusive; · = no result shown. Unless noted, calls follow the shape of the dose curve; as a rule, active = well fitted curve in the direction sought with a large enough effect; inconclusive = small, poorly fitted or top-dose-only effect, or another doubt; inactive = no such curve, though single readings can be large; an effect the other way counts as inactive or inconclusive.

SMILES	IDH1 R132H inh	D3 antag	B2AR arrestin	D3 ag	Integrin act MD
COC(=O)c1ccc(C2CC(=O)Nc3c2c(C)nn3-c2nc(C)cc(C)n2)cc1 (configuration not stated)	11%	·	·	-3	·
NC(=O)C1CCN(Cc2nc(-c3ccccc3)no2)CC1	0%	29	-1%	34*	4%
O=C1C(=O)C(c2ccccc2)C(=O)C1c1ccccc1 (configuration not stated)	21%	-20	·	87*	-35%
Cc1c(C2Nc3ccccc3NC3=C2C(=O)CC(C)(C)C3)cnn1C (configuration not stated)	0%	-71*	1%	-3	9%
COc1ccc(-c2nc3sc(CCNC(=O)C(=O)Nc4cccc(NC(C)=O)c4)c(C)n3n2)cc1	13%	·	·	-10	·
C=CCn1c(=O)c2c(nc3n2CC(C)CN3c2cccc(OC)c2)n(C)c1=O (configuration not stated)	-1%	-69*	0%	-10	-36%
O=C(NC(c1ccc(-c2ccccc2)cc1)c1cnccn1)C1CCN(Cc2ccc(Oc3ccccc3)cc2)CC1 (configuration not stated)	·	-54*	·	-20	·
CC(=O)N[C@@H](CCC(N)=O)C(=O)O	·	·	·	4	·
COc1ccc([N+](=O)[O-])c(S(=O)(=O)c2ccc(Cl)cc2)n1	2%	-95*	-1%	-10	-55%
CCN(CC)c1ccc(N=Cc2ccc(N(CC)CC)cc2O)cc1	4%	-19	0%	-8	-10%
COC(=O)c1c(-c2ccc(OC)cc2)sc2ccccc12	·	·	3%	·	·
Cc1cc(C)c(OCC(=O)N(Cc2ccc(N(C)C)cc2)Cc2ccco2)c(C)c1	·	·	·	5	·
COc1ccc(C(CNC(=O)c2oc3cc(C)c(Cl)cc3c2C)N2CCCCC2)cc1 (configuration not stated)	-3%	13	0%	-13	16%
CC(C)(CO)Nc1nc(Cl)nc(NC2CCCCC2)n1	3%	-21	-1%	34*	35%
COc1ccc(F)cc1S(=O)(=O)NCCc1sc2nc(-c3ccc(F)cc3)nn2c1C	2%	·	·	2	·
Oc1c(C(c2ccccc2)N2CCN(Cc3ccccc3)CC2)sc2nc(-c3ccco3)nn12 (configuration not stated)	-16%	·	·	-2	·
Cc1cccc(CN2CCN(c3ccccn3)CC2)c1	3%	?	·	25	-19%
CC1(C)C=Cc2cc3ccc(=O)oc3cc2O1	-6%	2	0%	-6	-35%
CC(=O)c1cccc(NC(=O)C(=O)Nc2cccc3ccccc23)c1	1%	5	-1%	2	8.9µM*
COC(=O)c1cc(=O)n(-c2ccccc2)c(=Nc2ccccc2)s1	-2%	-61*	0%	-7	-42%
COc1cnc(-c2ccccn2)nc1Oc1ccccc1Cl	-2%	-1	0%	1	-4%
CCOC(=O)C(=CNc1cc(OC)ccc1-n1cccc1)C(=O)OCC	10%	91	4%	51*	-52%
c1ccc(NC2=NCCN2CCCC2CCCC2)cc1	-19%	?	0%	-63	14%
CCCN1C2CCCC1CC(NC(=O)c1cccc(Cl)c1)C2 (configuration not stated)	-3%	4	-1%	-8	-12%
COc1cccc(N2CCN(C(=O)C3CCCN(S(=O)(=O)c4cccc5nsnc45)C3)CC2)c1 (configuration not stated)	-7%	·	·	13	·
SMILES	IDH1 R132H inh	D3 antag	B2AR arrestin	D3 ag	Integrin act MD
CC(C)c1ccc(OCC(O)CN2CCN(c3ccccc3)CC2)cc1 (configuration not stated)	-1%	?	0%	45*	-51%
O=C(O)c1cc(-c2ccc(/C=N/Nc3ccc([N+](=O)[O-])cn3)o2)ccc1Cl	2%	-75*	0%	-20	23%
Cc1ccc(CN2C(=O)C(CC(C)C)Nc3ncnc(N4CCN(c5ccccn5)CC4)c32)cc1 (configuration not stated)	-12%	-88*	0%	-50	-1%
CC(=O)N1CCc2cc(S(=O)(=O)CCC(=O)N3CCN(c4ccccn4)CC3)ccc21	3%	3	-1%	0	0%
CCN(CC)c1ccc(NC(=O)C2COc3ccc(OC)cc3C2)c(C)c1 (configuration not stated)	4%	·	·	-20	·
CCc1ccc(C(c2ccc(CC)cc2)C(Cl)Cl)cc1	·	-110*	0%	0	·
O=C(COc1ccccc1)OCc1cc(=O)n2nc(C3CC3)sc2n1	9%	·	·	74*	·
COc1ccccc1S(=O)(=O)c1ccccc1[N+](=O)[O-]	1%	-12	0%	-11	-26%
CCc1ccc(OCC(O)CN2CCN(c3ccccn3)CC2)cc1 (configuration not stated)	3%	-27	0%	24	-1%
O=C(O)CC/C(=N\Nc1ccc(S(=O)(=O)N2CCOCC2)cc1[N+](=O)[O-])c1cccs1	-6%	-62*	-1%	-10	-21%
CC(C)C[C@@H]1Cc2[nH][nH]c(=O)c2[C@H](C)O1	·	33	·	3	·
O=S(=O)(c1ccccc1)n1nc(-c2ccco2)nc1NCc1ccccc1	0%	·	·	4	·
CCOC(=O)CN(C(=O)CSc1nnc2c(n1)[nH]c1ccc(F)cc12)c1ccccc1	-4%	-60*	-1%	-10	-29%
CC(C)CCn1c(=O)c2sccc2n2c(CCCC(=O)NCCc3ccccc3)nnc12	12%	·	·	-9	·
Cc1cccc(NC(=O)CSc2nc(-c3cccs3)cc(C(F)(F)F)c2C#N)c1	0%	·	·	-6	·
Cc1cccnc1C(c1ccc(F)cc1)N(C)C(=O)C1CCN(CCCOc2ccc(F)cc2)CC1 (configuration not stated)	·	-94*	·	-21	·
COc1ccc(CCN(C)CCc2ccc(OC)c(OC)c2)cc1OC	3%	-21	·	-65	·
CC(NS(=O)(=O)c1ccc(Br)cc1)C(c1cccs1)N1CCN(C)CC1 (configuration not stated)	14%	-52*	0%	-10	-54%
O=C(O)c1cccc(Nc2ccc([N+](=O)[O-])c3nonc23)c1	3%	-57*	0%	-14	-5%
C=CCSc1nc2ccccc2n1C(=O)/C=C/c1cc(OC)c(OC)c(OC)c1	2%	-61*	0%	-54	-12%
Cc1c(CC(=O)NCCc2ccc(Cl)cc2)c(=O)oc2c(C)c3occ(C(C)(C)C)c3cc12	11%	·	·	15	·
CC(C)(C)C(=O)N1CCN(C(c2ccccc2)c2ccccc2)CC1	3%	-9	0%	4	-4%
O=C(Nc1ccc(Cl)cn1)c1cccnc1	4%	-51*	0%	3	-9%
Cc1cccnc1C(NC(=O)C1CCN(CCCOc2ccccc2)CC1)c1ccc(F)cc1 (configuration not stated)	·	-105*	·	-27	·
